This passage reports enrichment ratio results from a collection of fitness landscapes (doi:10.1126/science.1257360).

The full ranking holds about 140,000 sequences; the median of “enrichment ratio after two sorts for PhoP signalling” is about 0, and the highest 2% start at about 11. The entries come from a sample that favours the highest values as a whole. Bounds are passed on as bounds.

The chains are these.
B1: PhoQ; a variant is named by its letters at X, in order, P23837 (parent)
chain: MKKLLRLFFPLSLRVRFLLATAAVVLVLSLAYGMVALIGYSVSFDKTTFRLLRGESNLFYTLAKWENNKLHVELPENIDKQSPTMTLIYDENGQLLWAQRDVPWLMKMIQPDWLKSNGFHEIEADVNDTSLLLSGDHSIQQQLQEVREDDDDAEMTHSVAVNVYPATSRMPKLTIVVVDTIPVELKSSYMVWSWFIYVLSANLLLVIPLLWVAAWWSLRPIEALAKEVRELEEHNRELLNPATTRELTSLVRNLNRLLKSERERYDKYRTTLTDLTHSLKTPLXXLQXXLRSLRSEKMSVSDAEPVMLEQISRISQQIGYYLHRASMRGGTLLSRELHPVAPLLDNLTSALNKVYQRKGVNISLDISPEISFVGEQNDFVEVMGNVLDNACKYCLEFVEISARQTDEHLYIVVEDDGPGIPLSKREVIFDRGQRVDTLRPGQGVGLAVAREITEQYEGKIVAGESMLGGARMEVIFGRQHSAPKDE

In this experiment the parent is B1. As to the kind of experiment: enrichment ratio after two sorts for PhoP signalling (ratio (wild type AVST 3.29)); higher = more functional. Conditions: with PhoP (E. coli).
In the case of MMHM, the enrichment ratio is at most 0.25.
With SCKK, the enrichment ratio is at most 0.25.
In the case of TYID it was at most 0.25.
In the case of LNTD it was at most 0.25.
In the case of IKRA, the enrichment ratio is at most 0.25.
In the case of QRQH, the enrichment ratio is at most 0.25.
As for NYNA, the enrichment ratio is at most 0.25.
Take MFGV: the enrichment ratio is at most 0.25.
In the case of NEWC, the enrichment ratio is at most 0.25.
For NRWC, the enrichment ratio was at most 0.25.
In the case of TQWC it was 29.7; in that of NQWC, at most 0.25.
In the case of LNWC it was at most 0.25.
In the case of TNWC it was at most 0.25; in that of HPWC, at most 0.25.
Regarding TEWC, the enrichment ratio came to 33.2.
In the case of MNWC it was 11.8; in that of FYWP, at most 0.25; in that of RAPP, at most 0.25.
In the case of TIYT it was 2.66; in that of HIYY, at most 0.25.
In the case of IYRV it was at most 0.25; in that of SKMA, 3.27.
WRFK: the enrichment ratio was at most 0.25.
In the case of DFPC it was at most 0.25; in that of YMWR, at most 0.25.
In the case of YTAI it was at most 0.25; in that of MKAI, at most 0.25.
In the case of QAAI it was 12.7; in that of QPAI, at most 0.25; in that of TPAI, at most 0.25.
As to MTAI, the enrichment ratio amounted to 17.8.
In the case of GKTK it was at most 0.25; in that of YGMR, at most 0.25; in that of ACFV, at most 0.25.
In the case of IALM it was 6.67; in that of KCLM, at most 0.25.
In the case of HMTM it was 11.7; in that of FVLM, 8.14; in that of YYLM, at most 0.25.
Consider YCWM, for which the enrichment ratio is at most 0.25.
In the case of ISLM it was 12.9.
In the case of FCLM it was 12.7.
Turning to HMGM, the enrichment ratio is at most 0.25.
In the case of ISWM it was at most 0.25; in that of YCLM, 14.9.
In the case of HMPM it was at most 0.25; in that of QYLA, at most 0.25; in that of RGIA, at most 0.25.
In the case of WTPQ it was at most 0.25.
On to MDVM, for which the enrichment ratio was found to be 8.67.
In the case of PTAN it was at most 0.25; in that of QCEP, at most 0.25.
For CALR, the enrichment ratio was at most 0.25.
In the case of WMFY it was at most 0.25; in that of IQQW, at most 0.25.
In the case of VWEW it was at most 0.25; in that of HMQF, at most 0.25.
Take YSKM: the enrichment ratio is at most 0.25.
In the case of WFWG it was at most 0.25; in that of GVAV, at most 0.25; in that of NSLM, 7.81.
In the case of FSLM it was 19.2; in that of HSLA, at most 0.25.
As to SYLM, the enrichment ratio is at most 0.25.
In the case of TSLM it was 16.7; in that of FQLM, 1.74; in that of SSLM, 17.1.
With HSLM, the enrichment ratio is 22.1.
In the case of FFLM it was at most 0.25; in that of KSLM, at most 0.25.
In the case of HSFM it was at most 0.25; in that of QNNM, at most 0.25; in that of YPIG, at most 0.25.
As to PMYL, the enrichment ratio is at most 0.25.
In the case of WVSG it was at most 0.25.
In the case of GGKL it was at most 0.25; in that of LPCH, at most 0.25.
For RYCQ, the enrichment ratio was at most 0.25.
In the case of FAPM it was 0.451; in that of HSTM, 13.1.
In the case of HSWM it was at most 0.25.
In the case of MALM it was 9.02; in that of FALM, 17.
Regarding HSCK, the enrichment ratio was at most 0.25.
In the case of AEWY it was 6.65; in that of FPSQ, at most 0.25.
In the case of YFHS it was at most 0.25.
On to HESK, for which the enrichment ratio is at most 0.25.
In the case of QHGM it was at most 0.25; in that of QHDK, at most 0.25.
In the case of QHRM it was at most 0.25; in that of PHDG, at most 0.25.
Regarding QHDI, the enrichment ratio amounted to 19.6.
In the case of NHDI it was at most 0.25; in that of QHDA, 10.1; in that of QHDM, 19.5.
In the case of THDG it was at most 0.25; in that of THDI, at most 0.25; in that of QHDG, 110.
Take QHDS: the enrichment ratio was 29.2.
In the case of LMVM it was at most 0.25; in that of EFMR, at most 0.25.
For LCAK, the enrichment ratio is at most 0.25.
In the case of IKYG it was at most 0.25.
AISC: the enrichment ratio is 9.79.
Take SAFV: the enrichment ratio is at most 0.25.
In the case of AGNI it was at most 0.25; in that of PWYG, at most 0.25.
In the case of YQLM it was 17.7; in that of WEGM, at most 0.25.
In the case of WQLM it was 15.8.
WFLM: the enrichment ratio was at most 0.25.
In the case of YQNS it was at most 0.25.
In the case of YQLA it was at most 0.25; in that of YQNY, at most 0.25; in that of YQNA, 14.6.
On to YQWM, for which the enrichment ratio was at most 0.25.
As for WILM, the enrichment ratio was at most 0.25.
On to WELF, for which the enrichment ratio is at most 0.25.
In the case of WELM it was 17.4; in that of QISH, 7.86; in that of FCVP, at most 0.25.
In the case of NSRA, the enrichment ratio worked out at 0.539.
In the case of NGWY it was at most 0.25.
In the case of VQWA it was at most 0.25; in that of EQLM, at most 0.25.
In the case of TQLM it was 22.7; in that of SQLM, 21.3; in that of NQLM, 6.38.
With KYLM, the enrichment ratio was at most 0.25.
Consider DPLM, for which the enrichment ratio is at most 0.25.
In the case of MPQH it was at most 0.25; in that of KFKS, at most 0.25; in that of TDIN, at most 0.25.
In the case of LAGL it was at most 0.25.
In the case of SWST it was at most 0.25; in that of DQAN, at most 0.25; in that of AMCY, 25.2.
VLCY: the enrichment ratio was at most 0.25.
In the case of THCY, the enrichment ratio was 1.87.
In the case of NMCY it was at most 0.25; in that of NHCY, at most 0.25; in that of AHCY, 12.7.
In the case of SYHH it was 0.299; in that of IIEM, at most 0.25.
In the case of KTPQ it was at most 0.25; in that of MTSW, at most 0.25; in that of AFVG, 4.66.
With AFCE, the enrichment ratio was at most 0.25.
In the case of AFCI it was at most 0.25; in that of AFMG, 19.5; in that of AFAG, at most 0.25.
In the case of AFCG it was 11.4.
